Data on 13 compounds can be found in PubChem BioAssay (NCI).

The structures appear in SMILES notation. The panel holds about 83,000 compounds, 20% with a hit somewhere; the sample as a whole holds those more often.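 Activity criterion: percent growth below 10, measured after cells in 96-well plates were exposed to a single compound concentration for 48 hours.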 A number with no mark means an inactive call. Active and inactive are the calls of the source.

Among the test systems are HCT-15 colon; HT29 colon; SNB-75 CNS; SNB-19 CNS; U251 CNS; PC-3 prostate; SK-MEL-5 melanoma; UACC-62 melanoma; LOX IMVI melanoma; SK-MEL-28 melanoma.
What all share (test): NCI-60 one-dose screen, 48 h (100 = growth as untreated, 0 = no growth, -100 = all killed)
Conditions in all cases: 10 µM unless noted

`CCCS(=O)(=O)Nc1ccc(F)c(C(=O)c2c[nH]c3ncc(-c4ccc(OCCCC5CCCCN5)nc4)cc23)c1F` (stereo not given): the growth is 102% in the test with HCT-15 colon; 2.79% (active) with HT29 colon; 19.4% in the test with SNB-75 CNS; 77.5% in the test with SNB-19 CNS; 61.2% in the test on U251 CNS; 53% with PC-3 prostate. Moreover, the growth in the test with SK-MEL-5 melanoma was 44.7%; in the test with UACC-62 melanoma, -22% (active); in the test with LOX IMVI melanoma, 32.8%; with SK-MEL-28 melanoma, -1.65% (active).
`COC(=O)c1ccc(NC(=O)CSc2nc(-c3ccc(F)cc3)nc3ccccc23)cc1`: the growth was 89.3% in the test with HCT-15 colon; 91.3% in the test on HT29 colon; 79.4% in the test on SNB-75 CNS; 80.2% in the test on SNB-19 CNS; 63.1% with U251 CNS; 75.6% with PC-3 prostate. For the same compound, the growth in the test with SK-MEL-5 melanoma was 74.3%; in the test on UACC-62 melanoma, 93.4%; in the test with LOX IMVI melanoma it was 64.8%; in the test with SK-MEL-28 melanoma, 94.7%.
Turning to `CS(=O)(=O)O[C@@H]1C(=O)N(c2cc3c4ccccc4ccc3c3ccccc23)[C@H]1c1ccc(F)cn1`, the growth in the test with HCT-15 colon is 29.1%; with HT29 colon it was 3.71% (active); in the test on SNB-75 CNS, -0.245% (active); in the test on SNB-19 CNS, 38.3%; in the test with U251 CNS, 29.5%; in the test with PC-3 prostate, 34.7%. Moreover, the growth in the test with SK-MEL-5 melanoma was 13.6%; with UACC-62 melanoma, 34%; in the test on LOX IMVI melanoma it was 34.2%; in the test with SK-MEL-28 melanoma, 68.6%.
`COc1ccc([C@H]2[C@@H](F)C(=O)N2c2cc(OC)c(OC)c(OC)c2)cc1F`: the growth with HCT-15 colon was 13.6%; in the test on HT29 colon it was 3.73% (active); in the test with SNB-75 CNS, 50.9%; with SNB-19 CNS, 34.1%; in the test with U251 CNS, 11.9%; in the test with PC-3 prostate, 23.1%. The growth with SK-MEL-5 melanoma is -31.5% (active); in the test on UACC-62 melanoma, 53.4%; in the test on LOX IMVI melanoma, 24%; in the test on SK-MEL-28 melanoma it was 57.7%.
`C=CCn1c(SCC(=O)Nc2ccc(C(=O)/C=C/c3ccc(Cl)cc3)cc2)nnc1-c1cc(OC)c(OC)c(OC)c1`: the growth in the test with HCT-15 colon is 89.7%; in the test on HT29 colon, 97.4%; in the test with SNB-75 CNS, 86.2%; with SNB-19 CNS, 85.3%; with U251 CNS it was 90.7%; with PC-3 prostate, 75.2%. Moreover, the growth in the test with SK-MEL-5 melanoma is 63.5%; in the test with UACC-62 melanoma, 70.4%; in the test on LOX IMVI melanoma, 91.8%; with SK-MEL-28 melanoma, 106%.
With `COc1ccc(-c2cn(-c3ccc(Cl)cc3)c(=S)[nH]2)cc1OC`, the growth in the test with HCT-15 colon is 63.4%; in the test on HT29 colon, 44.2%; in the test with SNB-75 CNS it was 111%; in the test on SNB-19 CNS, 90.6%; with U251 CNS, 75%; in the test on PC-3 prostate, 72.4%. The growth with SK-MEL-5 melanoma was 41.7%; with UACC-62 melanoma, 72.5%; in the test on LOX IMVI melanoma it was 0.188% (active); with SK-MEL-28 melanoma, 92.4%.
On to `COc1cc(/C=C/C(=O)/C=C/c2cc3ccc(Cl)cc3n(Cc3ccccc3)c2=O)ccc1O`, for which the growth was -46.1% (active) in the test on HCT-15 colon; -46.5% (active) with HT29 colon; 63.3% in the test with SNB-75 CNS; 13.3% with SNB-19 CNS; -64.7% (active) in the test on U251 CNS; -2.36% (active) in the test with PC-3 prostate. Moreover, the growth was -80.5% (active) in the test on SK-MEL-5 melanoma, -56% (active) in the test with UACC-62 melanoma, -90% (active) in the test with LOX IMVI melanoma and 3.48% (active) in the test with SK-MEL-28 melanoma.
Consider `CCCCn1c(=O)c(/C=C/C(=O)/C=C/c2ccc(O)c(OC)c2)cc2ccc(Cl)cc21`, for which the growth in the test with HCT-15 colon is 9.41% (active); with HT29 colon, -41.7% (active); with SNB-75 CNS, 54.8%; in the test with SNB-19 CNS, 38.3%; in the test on U251 CNS, 3.33% (active); in the test on PC-3 prostate, 27.2%. Moreover, the growth is 3.38% (active) in the test on SK-MEL-5 melanoma, 2.4% (active) in the test on UACC-62 melanoma, -51.3% (active) in the test with LOX IMVI melanoma and 38.8% in the test with SK-MEL-28 melanoma.
As to `O=c1c2ccccc2oc2ccc(OCCCCCN3CCCCCC3)cc12`, the growth with HCT-15 colon is 33.1%; in the test on HT29 colon, 12.9%; with SNB-75 CNS, 77.1%; with SNB-19 CNS it was 84%; with U251 CNS it was 60.3%; in the test with PC-3 prostate it was 80.7%. Moreover, the growth is -35.2% (active) with SK-MEL-5 melanoma, 2.08% (active) in the test with UACC-62 melanoma, 49.8% with LOX IMVI melanoma and 86.3% in the test with SK-MEL-28 melanoma.
For the compound `O=C(Nc1nc(-c2ccccc2Cl)cs1)c1cc(-c2ccc(Br)cc2)nc2ccccc12`, the growth was 61.6% in the test with HCT-15 colon; 37.4% with HT29 colon; 96.8% in the test on SNB-75 CNS; 71% in the test with SNB-19 CNS; 46.1% in the test with U251 CNS; 43.1% with PC-3 prostate. For the same compound, the growth is 27.9% in the test with SK-MEL-5 melanoma, 48.8% with UACC-62 melanoma, 50% in the test on LOX IMVI melanoma and 80.3% in the test with SK-MEL-28 melanoma.
Take `CN1C(=O)c2cc(Cl)nc3c(NC(=O)c4cccc(Cl)c4)c(Cl)c(NC(=O)c4cccc(Cl)c4)c1c23`: the growth was -83.9% (active) with HCT-15 colon; -57.7% (active) in the test with HT29 colon; 75.3% in the test on SNB-75 CNS; 2.15% (active) in the test with SNB-19 CNS; -68.4% (active) in the test on U251 CNS; -45.5% (active) in the test with PC-3 prostate. Besides, the growth in the test on SK-MEL-5 melanoma is 4.57% (active); in the test with UACC-62 melanoma, 6.83% (active); with LOX IMVI melanoma, -65.1% (active); in the test with SK-MEL-28 melanoma, -32.2% (active).
As to `c1ccc(-c2n(Cc3ccc4ccccc4n3)cc[n+]2Cc2ccc3ccccc3n2)cc1`, the growth was 102% in the test with HCT-15 colon; 22.8% in the test with HT29 colon; 42.6% in the test with SNB-75 CNS; 8.24% (active) in the test on SNB-19 CNS; 14.7% in the test with U251 CNS; 27% with PC-3 prostate. Moreover, the growth in the test with SK-MEL-5 melanoma is -73.4% (active); with UACC-62 melanoma, -10.3% (active); with LOX IMVI melanoma, 19.5%; in the test on SK-MEL-28 melanoma, 24.5%.
For the compound `CCOC(=O)/C=C1\SC(=Nc2ccc(C#N)cc2)N(CCN2C(=O)/C(=C/C(=O)OCC)SC2=Nc2ccc(C#N)cc2)C1=O`, the growth in the test with HCT-15 colon was 2.58% (active); in the test with HT29 colon, 15.7%; in the test with SNB-75 CNS, 53.6%; with SNB-19 CNS it was 28.2%; in the test with U251 CNS, -7.96% (active); in the test on PC-3 prostate, 39.6%. The growth with SK-MEL-5 melanoma is 58.8%; in the test on UACC-62 melanoma, 33.6%; in the test on LOX IMVI melanoma, 0.0355% (active); in the test with SK-MEL-28 melanoma it was 97%.
